# In the supplement of paper PMC8728848:
# Shown is part of a subset that was picked to be rich in the strongest signals.
# B1: CpGal16 (Clavelina picta) (protein)
# chain: MAKMITNYVGKRIECIMVATDMMSTVFSLASATGDLPFYINFRQRENSIVMNTRVHGKWQYEKSQSSGGMNFYEPFRLVVEVRPSVFKVTVSTMGEEDGITFNLQYSQITIKPDEIVAMHLGYCNLRSELLVTDL
# Experiments:
# Assay in all cases: glycan array binding signal (z-score within array); higher = stronger binding
# Conditions in all cases: glycan notation: IUPAC condensed, linker removed
# Fuc(a1-2)Gal(b1-3)GlcNAc = molecular target: Fuc(a1-2)Gal(b1-3)GlcNAc
# How it was run: (§1)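 Glycan array data were curated from 3228 arrays in the Consortium for Functional Glycomics database and kept only where the protein sequence was available. Glycan names were converted to IUPAC-condensed notation, and columns mapping to the same glycan were averaged. The binding signal is a within-array Z-score, averaged across arrays of the same protein sequence at different concentrations or buffers and across linkers. Negative Z-scores can be read as non-binding.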
# [1] = molecular target: Fuc(a1-2)Gal(b1-3)GlcNAc(b1-3)Gal(b1-4)Glc
# How it was run: as §1
# [2] = molecular target: Fuc(a1-2)Gal(b1-3)GlcNAc(b1-3)[Gal(b1-4)GlcNAc(b1-6)]Gal(b1-4)Glc
# How it was run: as §1
# [3] = molecular target: Fuc(a1-2)Gal(b1-3)[Fuc(a1-4)]GlcNAc(b1-2)Man(a1-3)[Fuc(a1-2)Gal(b1-3)[Fuc(a1-4)]GlcNAc(b1-2)Man(a1-6)]Man(b1-4)GlcNAc(b1-4)[Fuc(a1-6)]GlcNAc(b1-4)[Fuc(a1-6)]GlcNAc
# How it was run: as §1
# [4] = molecular target: Fuc(a1-2)Gal(b1-3)[Fuc(a1-4)]GlcNAc(b1-3)[Fuc(a1-3)[Gal(b1-4)]GlcNAc(b1-6)]Gal(b1-4)Glc
# How it was run: as §1
# Fuc(a1-2)Gal(b1-4)Glc6S = molecular target: Fuc(a1-2)Gal(b1-4)Glc6S
# How it was run: as §1
# [5] = molecular target: Fuc(a1-2)[Gal(a1-3)]Gal(b1-4)GlcNAc
# How it was run: as §1
# [6] = molecular target: Fuc(a1-2)[Gal(a1-3)]Gal(b1-4)[Fuc(a1-3)]GlcNAc
# How it was run: as §1
# [7] = molecular target: Fuc(a1-2)[GalNAc(a1-3)]Gal(b1-3)GlcNAc(b1-6)GalNAc
# How it was run: as §1
# [8] = molecular target: Fuc(a1-2)[GalNAc(a1-3)]Gal(b1-4)GlcNAc(b1-2)Man(a1-3)[Fuc(a1-2)[GalNAc(a1-3)]Gal(b1-4)GlcNAc(b1-2)Man(a1-6)]Man(b1-4)GlcNAc(b1-4)[Fuc(a1-6)]GlcNAc
# How it was run: as §1
# [9] = molecular target: Fuc(a1-2)[GalNAc(a1-3)]Gal(b1-4)GlcNAc(b1-3)Gal(b1-4)GlcNAc
# How it was run: as §1
# [10] = molecular target: Fuc(a1-3)[Gal3S(b1-4)]GlcNAc6S
# How it was run: as §1
# [11] = molecular target: Gal(a1-3)Gal(b1-3)[Fuc(a1-4)]GlcNAc(b1-2)Man(a1-3)[Gal(a1-3)Gal(b1-3)[Fuc(a1-4)]GlcNAc(b1-2)Man(a1-6)]Man(b1-4)GlcNAc(b1-4)GlcNAc
# How it was run: as §1
# Gal(b1-3)GlcNAc(b1-2)Man = molecular target: Gal(b1-3)GlcNAc(b1-2)Man
# How it was run: as §1
# [12] = molecular target: Gal(b1-3)GlcNAc(b1-2)Man(a1-3)[GlcNAc(b1-4)][Gal(b1-3)GlcNAc(b1-2)Man(a1-6)]Man(b1-4)GlcNAc(b1-4)GlcNAc
# How it was run: as §1
# [13] = molecular target: Gal(b1-3)GlcNAc(b1-3)Gal(b1-4)GlcNAc(b1-2)Man(a1-3)[Gal(b1-3)GlcNAc(b1-3)Gal(b1-4)GlcNAc(b1-2)Man(a1-6)]Man(b1-4)GlcNAc(b1-4)GlcNAc
# How it was run: as §1
# [14] = molecular target: Gal(b1-3)GlcNAc(b1-3)Gal(b1-4)GlcNAc(b1-2)[Gal(b1-3)GlcNAc(b1-3)Gal(b1-4)GlcNAc(b1-6)]Man(a1-6)[Gal(b1-3)GlcNAc(b1-3)Gal(b1-4)GlcNAc(b1-2)Man(a1-3)]Man(b1-4)GlcNAc(b1-4)[Fuc(a1-6)]GlcNAc
# How it was run: as §1
# [15] = molecular target: Gal(b1-3)GlcNAc(b1-3)Gal(b1-4)GlcNAc(b1-3)Gal(b1-4)GlcNAc(b1-2)[Gal(b1-3)GlcNAc(b1-3)Gal(b1-4)GlcNAc(b1-3)Gal(b1-4)GlcNAc(b1-6)]Man(a1-6)[Gal(b1-3)GlcNAc(b1-3)Gal(b1-4)GlcNAc(b1-3)Gal(b1-4)GlcNAc(b1-2)Man(a1-3)]Man(b1-4)GlcNAc(b1-4)[Fuc(a1-6)]GlcNAc
# How it was run: as §1
# [16] = molecular target: Gal(b1-3)GlcNAc(b1-3)Gal(b1-4)[Fuc(a1-3)]GlcNAc(b1-6)[Gal(b1-3)GlcNAc(b1-3)]Gal(b1-4)Glc
# How it was run: as §1
# [17] = molecular target: Gal(b1-4)GlcNAc(b1-2)Man(a1-3)[GlcNAc(b1-4)][Gal(b1-4)GlcNAc(b1-2)Man(a1-6)]Man(b1-4)GlcNAc(b1-4)GlcNAc
# How it was run: as §1
# [18] = molecular target: Gal(b1-4)GlcNAc(b1-3)Gal(b1-4)GlcNAc(b1-3)Gal(b1-4)GlcNAc(b1-2)Man(a1-3)[Gal(b1-4)GlcNAc(b1-3)Gal(b1-4)GlcNAc(b1-3)Gal(b1-4)GlcNAc(b1-2)Man(a1-6)]Man(b1-4)GlcNAc(b1-4)[Fuc(a1-6)]GlcNAc
# How it was run: as §1
# [19] = molecular target: Gal(b1-4)GlcNAc(b1-3)Gal(b1-4)GlcNAc(b1-3)Gal(b1-4)GlcNAc(b1-2)[Gal(b1-4)GlcNAc(b1-3)Gal(b1-4)GlcNAc(b1-3)Gal(b1-4)GlcNAc(b1-6)]Man(a1-6)[Gal(b1-4)GlcNAc(b1-3)Gal(b1-4)GlcNAc(b1-3)Gal(b1-4)GlcNAc(b1-2)Man(a1-3)]Man(b1-4)GlcNAc(b1-4)[Fuc(a1-6)]GlcNAc
# How it was run: as §1
# [20] = molecular target: Gal(b1-4)GlcNAc(b1-3)Gal(b1-4)GlcNAc(b1-3)Gal(b1-4)GlcNAc(b1-3)Gal(b1-4)GlcNAc(b1-3)Gal(b1-4)GlcNAc(b1-2)Man(a1-3)[Gal(b1-4)GlcNAc(b1-3)Gal(b1-4)GlcNAc(b1-3)Gal(b1-4)GlcNAc(b1-3)Gal(b1-4)GlcNAc(b1-3)Gal(b1-4)GlcNAc(b1-2)Man(a1-6)]Man(b1-4)GlcNAc(b1-4)[Fuc(a1-6)]GlcNAc
# How it was run: as §1
# [21] = molecular target: Gal(b1-4)GlcNAc(b1-3)Gal(b1-4)GlcNAc(b1-3)GalNAc
# How it was run: as §1
# Gal(b1-6)Gal = molecular target: Gal(b1-6)Gal
# How it was run: as §1
# [22] = molecular target: Gal3S(b1-3)[Fuc(a1-4)]GlcNAc
# How it was run: as §1
# Gal6S(b1-3)GlcNAc = molecular target: Gal6S(b1-3)GlcNAc
# How it was run: as §1
# Gal6S(b1-4)Glc6S = molecular target: Gal6S(b1-4)Glc6S
# How it was run: as §1
# GalNAc3S(b1-4)GlcNAc3S = molecular target: GalNAc3S(b1-4)GlcNAc3S
# How it was run: as §1
# [23] = molecular target: GlcNAc(a1-3)Gal(b1-4)GlcNAc
# How it was run: as §1
binder,measurement,setting,value
B1,glycan array binding signal (z-score),Fuc(a1-2)Gal(b1-3)GlcNAc,2.93
same,glycan array binding signal (z-score),[1],3.11
same,glycan array binding signal (z-score),[2],2.79
same,glycan array binding signal (z-score),[3],-0.402
same,glycan array binding signal (z-score),[4],-0.394
same,glycan array binding signal (z-score),Fuc(a1-2)Gal(b1-4)Glc6S,3.43
same,glycan array binding signal (z-score),[5],-0.113
same,glycan array binding signal (z-score),[6],-0.434
same,glycan array binding signal (z-score),[7],3.13
same,glycan array binding signal (z-score),[8],0.044
same,glycan array binding signal (z-score),[9],2.86
same,glycan array binding signal (z-score),[10],-0.265
same,glycan array binding signal (z-score),[11],-0.202
same,glycan array binding signal (z-score),Gal(b1-3)GlcNAc(b1-2)Man,0.015
same,glycan array binding signal (z-score),[12],2.87
same,glycan array binding signal (z-score),[13],3.83
same,glycan array binding signal (z-score),[14],3.99
same,glycan array binding signal (z-score),[15],4.48
same,glycan array binding signal (z-score),[16],3.33
same,glycan array binding signal (z-score),[17],-0.358
same,glycan array binding signal (z-score),[18],0.953
same,glycan array binding signal (z-score),[19],1.44
same,glycan array binding signal (z-score),[20],1.28
same,glycan array binding signal (z-score),[21],-0.168
same,glycan array binding signal (z-score),Gal(b1-6)Gal,-0.407
same,glycan array binding signal (z-score),[22],-0.266
same,glycan array binding signal (z-score),Gal6S(b1-3)GlcNAc,-0.282
same,glycan array binding signal (z-score),Gal6S(b1-4)Glc6S,-0.12
same,glycan array binding signal (z-score),GalNAc3S(b1-4)GlcNAc3S,0.397
same,glycan array binding signal (z-score),[23],-0.249
